Measurements reported in PubChem BioAssay (NCI).
Compounds without any hit were thinned out: in the full panel of roughly 83,000, 20% have a hit.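 96-well plates, one dose, 48 hours. Percent growth reported; active if below 10.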 Unmarked numbers belong to inactive results. Calls of active or inactive are those of the source.

Experiments:
Experiment in all cases: NCI-60 one-dose screen, 48 h (100 = growth as untreated, 0 = no growth, -100 = all killed)
Settings in all cases: 10 µM unless noted
T-47D breast = tested on: T-47D breast
BT-549 breast = tested on: BT-549 breast
MDA-MB-435 melanoma = tested on: MDA-MB-435 melanoma
SW-620 colon = tested on: SW-620 colon
MCF7 breast = tested on: MCF7 breast
HCT-116 colon = tested on: HCT-116 colon
HCC-2998 colon = tested on: HCC-2998 colon
KM12 colon = tested on: KM12 colon

Compound | growth (T-47D breast) | growth (BT-549 breast) | growth (MDA-MB-435 melanoma) | growth (SW-620 colon) | growth (MCF7 breast) | growth (HCT-116 colon) | growth (HCC-2998 colon) | growth (KM12 colon)
Clc1ccc(C2CC(c3cccc(Nc4ccncc4)c3)=NN2c2cc(Cl)cc(Cl)c2)cc1 (stereo not drawn) | 86.4% | 104% | 12.7% | -73.1% (active) | -8.62% (active) | -74.2% (active) | 19.6% | 9.65% (active)
Cc1ccc(-c2csc(/N=C3\C(=O)Nc4ccccc43)n2)cc1 | 20% | 23.6% | 12.9% | 19.4% | 6.92% (active) | 4.56% (active) | 6.25% (active) | 15.2%
CCn1ccnc1C(=O)/C=C/c1ccc(CC(=O)Nc2ccc(F)cc2)cc1 | 24.5% | 4.63% (active) | 20% | 6.04% (active) | 25.2% | 1.33% (active) | 78.8% | -14.3% (active)
COc1cc(C(=O)/C=C/c2c(C)n([O-])c3ccc(Cl)cc3[n+]2=O)cc(OC)c1OC | 29.8% | 64.7% | 49.4% | 24.2% | 30.4% | 15.4% | 100% | 73.1%
CCCN=C(N)c1ccc(NC(=O)c2ccc(C(=O)Nc3ccc(C(N)=NCCC)cc3)cc2)cc1 | 77.6% | 93.9% | 90.2% | 104% | 87.8% | 92.2% | 109% | 95.5%
Nc1nnc2cc(Cl)ccc2n1 | 93.1% | 114% | 106% | 96.5% | 88.7% | 101% | 110% | 97%
Fc1ccc2nc3c(cc2c1)CSc1nnc(-c2ccc[nH]c2=S)n1N3 | 84.1% | 97.7% | 103% | 93.5% | 98.7% | 92.7% | 103% | 106%
N/C(=N\N=C\c1cc2ccccc2[nH]1)N/N=C/c1cc2ccccc2[nH]1 | 88.8% | 98.7% | 104% | 101% | 69.8% | 86.8% | 99.6% | 97.6%
CC(=O)N1c2ccccc2NC2=C(C(=O)N(C)C2(C)C)C1C (stereo not drawn) | 28.7% | 69.5% | -67.8% (active) | 24.2% | 16.4% | 24.9% | 60.8% | 19.8%
Cc1[nH]c(C(=O)Nc2ccccc2OCc2cccc(C(=O)NCCN)c2)c(Cl)c1Cl | 46.5% | 97.2% | 69.1% | 3.75% (active) | 14.7% | 7.52% (active) | 84.4% | 64.1%
c1ccc(Cn2nc3c(c2-c2ccccc2)-c2oncc2CC3)cc1 | 80.9% | 88% | 89.2% | 106% | 82.5% | 94.2% | 97.8% | 99.6%
CCN(CC)CCCC(C)Nc1cc(-c2cccc(OC(F)(F)F)c2)nc2ccc(N3CCCC3)cc12 (stereo not drawn) | -19.3% (active) | 78.7% | -84.4% (active) | -37.5% (active) | -10% (active) | -53.7% (active) | -58.2% (active) | 7.78% (active)
CCN(CC)CCSCCCNc1c(C)cnc2cc(Cl)ccc12 | 96.5% | 85.6% | 85.1% | 88.3% | 79.4% | 52.9% | 91% | 91.6%
O=S(=O)(NCCCNc1nccc(-c2c(-c3ccccc3)nc3occn23)n1)c1ccc(Cl)cc1 | 58.9% | 104% | 64.3% | 108% | 60.5% | 68.4% | 102% | 95.7%
Cc1c(C2=CCCCC2)c2ccccn2c1C(=O)c1cccc(S(=O)(=O)N2CCOCC2)c1 | 79.3% | 54.8% | 62.5% | 98.2% | 93.4% | 43% | 82.2% | 72.3%
Cc1cccc(Oc2ccc(Nc3ncnc4ccc(NC(=O)CNCCO)cc34)cc2Cl)c1 | 35.7% | 73.4% | 55.7% | 77.9% | 47.1% | 37.2% | 66.8% | 76.8%

Compound | growth (T-47D breast) | growth (BT-549 breast) | growth (MDA-MB-435 melanoma) | growth (SW-620 colon) | growth (MCF7 breast) | growth (HCT-116 colon) | growth (HCC-2998 colon) | growth (KM12 colon)
Cn1c(COC(=O)NCCn2ccnc2)nc2c(N3CCOCC3)nc(-c3ccccc3)nc21 | -36.1% (active) | -78.2% (active) | -91.2% (active) | -68.8% (active) | -67% (active) | -74.6% (active) | -82.1% (active) | -69.3% (active)
COc1nc(N)nc(-n2c(-c3ccc(C)cc3)nc3ccccc32)c1NCc1ccc(C)cc1 | 79% | 101% | 102% | 98.1% | 91.8% | 84.5% | 103% | 89.6%
COc1ccc(C(O)c2cc3c(N)c(C(=O)Nc4cccc(Br)c4C)sc3nc2C)cc1 (stereo not drawn) | 51.8% | 42.3% | 8.91% (active) | 25.9% | 22.1% | 13.2% | 16.2% | 11.1%
COc1ccc(Nc2nc(N)nc3c2CCc2occc2-3)cc1 | 83.4% | 78.3% | 105% | 106% | 78.7% | 90% | 108% | 95.9%
COc1cc(NCC(C)(O)CN(CC(C)C)CC(C)C)c2nc(C)ccc2c1 (stereo not drawn) | 7.65% (active) | 92.4% | 102% | 86.5% | -46.1% (active) | 66.3% | 75.5% | 63.2%
CC1=NNC(=O)C1CCC(=O)N/N=C(\C)c1ccc2ccccc2c1 (stereo not drawn) | 146% | 118% | 86.5% | 103% | 98.9% | 92.7% | 107% | 98.9%
O=S(=O)(NCCCNc1nccc(-c2c(-c3cccc(O)c3)nc3occn23)n1)c1ccc(Br)cc1 | 83.2% | 105% | 40.6% | 112% | 98.8% | 65.2% | 121% | 94.4%
CCNC(=S)NNC(=O)c1cc2ccc1CCc1ccc(cc1)CC2 | 95.8% | 102% | 100% | 101% | 93.6% | 92.5% | 103% | 102%
CC1(C)CC[C@]2(C(=O)NCC#CCN3CCOCC3)CC[C@]3(C)C(=CC[C@@H]4[C@@]5(C)Cc6c([nH]c7ccccc67)C(C)(C)[C@@H]5CC[C@]43C)[C@@H]2C1 | 75.2% | 101% | 83.1% | 103% | 81.1% | 73.9% | 105% | 91.3%
COc1cccc2c1C(=O)c1c(O)c3c(c(O)c1C2=O)C[C@@](O)(C(=O)CO)C[C@@H]3O[C@H]1C[C@H](N)[C@@H](O)[C@H](C)O1 | 4.43% (active) | -39% (active) | -77.6% (active) | 0.619% (active) | 4.48% (active) | 5.25% (active) | -22.8% (active) | 1.25% (active)
COc1ccc(/C(C)=N/NC(=O)CSc2nc3ccccc3c(=O)n2Cc2ccc(S(N)(=O)=O)cc2)c(OC)c1 | 95.6% | 104% | 102% | 102% | 90.7% | 102% | 115% | 102%
C=CCn1c(SCC(=O)Nc2ccc(C(=O)/C=C/c3cc(OC)c(OC)c(OC)c3)cc2)nnc1-c1cc(OC)c(OC)c(OC)c1 | 60.7% | 52.3% | 3.79% (active) | -9.49% (active) | 7.87% (active) | -70.9% (active) | 20.2% | 1.11% (active)
CN(C)C(=O)c1cc2cnc(Nc3ccc(-c4csc5c(=O)cc(N6CCOCC6)oc45)cc3)nc2n1C1CCCC1 | -4.72% (active) | -79.1% (active) | -38.7% (active) | -45.6% (active) | -46.8% (active) | -29.2% (active) | -44.6% (active) | -86.9% (active)
COc1cc(/C=N/NC(=O)c2ccccc2Nc2cccc(C(F)(F)F)c2)ccc1O | 55.6% | 102% | 81.4% | 101% | 83.9% | 67.2% | 91.4% | 79.5%
O=S(=O)(NCCCNc1nccc(-c2c(-c3ccc(F)c(O)c3)nc3sccn23)n1)c1ccc(F)cc1 | -1.88% (active) | 26.7% | -11.7% (active) | 11.8% | 4.13% (active) | 0.843% (active) | 4.68% (active) | 10.4%
